# Assays:
# Test in all cases: PBM binding z-score (relative to random genomic background probes); higher = stronger binding; sequences stand for … in GC…GCGATTGACAGCGTAGAATGAAGG
# [1] = tested on: FXR:RXRa (NR concentration 270 nM, RXRa partner concentration 90 nM)
# Outline: (§1)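 Antibodies against each partner of ligand-free nuclear receptor dimers (one per run) detected binding on custom Agilent 4×180K protein-binding microarrays after 1 h incubation. The double-stranded probes had 34-nt variable regions carrying direct-repeat seeds, single-nucleotide variants, half-site ablations and random human genomic background sequences. Binding z-scores, from regression-normalized fluorescence, use the random background probes as reference.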
# [2] = tested on: LXRa:RXRa (NR concentration 270 nM, RXRa partner concentration 90 nM)
# Outline: as §1
# [3] = tested on: LXRa homodimer (NR concentration 270 nM)
# Outline: as §1
# [4] = tested on: LXRb:RXRa (NR concentration 270 nM, RXRa partner concentration 90 nM)
# Outline: as §1
# [5] = tested on: LXRb homodimer (NR concentration 270 nM)
# Outline: as §1
# [6] = tested on: PPARa:RXRa (NR concentration 270 nM, RXRa partner concentration 90 nM)
# Outline: as §1
# [7] = tested on: PPARg:RXRa (NR concentration 180 nM, RXRa partner concentration 90 nM)
# Outline: as §1
# [8] = tested on: PPARg:RXRa 270nM:90nM, anti-RXR (NR concentration 270 nM, RXRa partner concentration 90 nM)
# Outline: as §1
# [9] = tested on: PPARg:RXRa 30nM:10nM, anti-RXR (NR concentration 30 nM, RXRa partner concentration 10 nM)
# Outline: as §1
# [10] = tested on: PPARg:RXRa 90nM:30nM, anti-RXR (NR concentration 90 nM, RXRa partner concentration 30 nM)
# Outline: as §1
Sequence,PBM binding z-score [1],PBM binding z-score [2],PBM binding z-score [3],PBM binding z-score [4],PBM binding z-score [5],PBM binding z-score [6],PBM binding z-score [7],PBM binding z-score [8],PBM binding z-score [9],PBM binding z-score [10]
AGAATGAGGTTAAGATAAGGGAAACAGAATACAT,2.28,2.29,0.217,1.88,0.218,3.48,2.73,2.29,0.99,1.69
GCTAGTTGGTCAGTAAACGGTCACACACCGGTCG,-0.00893,0.121,0.352,-0.139,-0.393,0.395,0.552,-0.0958,-0.311,0.18
ACTATTAGGTGAGACGAGGGCAACCGATAGGTTG,1.3,0.503,0.00247,0.202,-0.293,1.5,1.44,1.19,0.65,0.864
GAATATAGGTAATACAAGGTGAAAGTCCGATTGT,1.61,2.61,0.76,1.01,0.0272,2.77,3.39,3,0.987,2
ATCTGTAGGTAAAGATAGTTCAGTGAATGCAAAT,0.274,4.33,0.422,0.986,0.477,0.733,0.782,0.571,0.256,0.391
AGTAGCAGGCCAAGTTTGGGTCACTCAAACAAAG,0.202,-0.31,-0.37,0.549,-0.802,1.47,-0.0669,0.42,-0.474,-0.201
CCTACTGGGCCATTCAGAGGTCATTGCTCATATG,2.76,4.37,6.67,3.6,0.398,3.57,1.99,2.92,0.777,2.16
GGAACGAGGGCATTCGTGTTGATAGCATGGCGAT,0.778,0.372,-0.449,0.152,-0.674,1.39,0.763,0.768,-0.395,0.413
TCTTGTAGATCAATAGAGGTTAAGAAAGTGCGCT,0.723,3.4,0.589,1.83,-0.158,1.8,-0.124,1.46,2.83,2.18
TCTAGCTGGCCAGAGGGTCACTCAAGAGGTACGG,1.2,0.792,-0.669,1.05,-0.983,1.89,0.596,1.85,1.77,1.44
CCTTACGGGTCAACGTTATAGCACGGGTGGTACG,4.79,3.47,-0.0163,2.99,-0.125,4.99,4.45,4.48,1.52,3.43
GCAGACAGGTGAAACGCCGGTAACTCAGGGTGGC,-0.365,-0.144,-0.611,-0.313,-0.77,0.601,0.303,-0.0478,-0.502,-0.552
ACAGACAGGTGATGAAGGTAACTCAGGCTATCAT,-0.17,-0.295,-0.208,-0.204,-0.527,0.152,0.816,-0.0244,-0.0108,-0.132
TGTCATAGTTCAAAGGTAACGTAAGTATCCACAC,4.03,4.22,1.04,2.89,0.786,4.17,5.59,5.56,2.89,4.8
ATCTCTAGGTAAATTTCAGTGAAAGATCGATAGA,0.175,0.31,0.359,0.199,0.934,0.102,0.408,0.671,0.581,0.833
TCAAGTAGGTTAGGGGCATTCAGAATGGCGTCGA,0.99,0.718,0.21,1.28,0.587,2.19,2.64,3.58,3.71,3.65
ATACCAAGGAGATCGTGAGGTCGTTGATACTAAC,0.608,0.359,0.339,0.531,-0.481,0.547,0.375,-0.542,-0.0699,-0.394
GCATATAGGTAATACAACGTGAAAGTCCGATTGT,-0.622,-0.502,-0.205,-0.638,-0.368,0.333,1.02,0.49,0.28,0.431
CTACCAAGGTAAACAAGGTCGTTGATTACTATTC,0.877,1.37,0.268,1.56,-0.376,1.57,0.314,0.42,-0.128,0.258
ATATGTAGGTTCGCTGGGGTCATTCAGACTAGGC,4.11,3.93,1.89,4.28,1.4,4.69,2.95,3.83,1.2,2.91
CCTACTGGACCAAAAAGGTCATTGATGCCGATAA,3.74,4.82,4.22,4.55,1.28,4.55,2.13,3.38,1.31,2.53
CCTACTGGGCAAAGGTCATTGATCAGTCAAAGCA,4.96,5.6,3.49,4.8,0.805,5.63,8.03,7.54,5.9,7.6
TCGAGTAGTTTACCAATGGGGCATTCAGCTTTCT,-0.0204,-0.0341,-0.552,0.423,-0.375,-0.115,-0.798,0.325,0.821,0.499

# Reference: the supplement of paper PMC6555819
